Source: PubChem (National Center for Advancing Translational Sciences (NCATS))
An excerpt weighted towards active compounds, which were near 7.8% of everything screened.
Vaccinia Venus = inhibitors of vaccinia virus (Venus reporter); Potency, µM (doses to about 36.5 µM), inactives show at the top dose activity change, negative = inhibition, usual class: inhibitors; 330,000 compounds, 0.46% hits; AID 720580; Vaccinia virus Venus reporter expression, fluorescence; calls by dose curve; tested in A549 cells; also: potency is read from the fitted curve at half-maximal effect; nearly all actives have a fitted effect of over 30% in size
HCV inh = blocks hepatitis C virus. 340,000 compounds, 3.4% hits. Potency, µM (series often up to 41.8 µM), for inactives: at the top dose activity change, negative = inhibition, hits mostly inhibitors. AID 651820. Huh7.5.1 HCVcc-Cre infection, luciferase reporter, 44 h; active = well fitted inhibition curve with a large enough effect; inconclusive = small, poorly fitted or top-dose-only effect, or another doubt; inactive = no such curve, though single readings can be large or run the other way; also: potency is read from the fitted curve at half-maximal effect
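Cells seeded at 1,000/well and cultured 4 h, then compounds added followed by HCVcc-Cre virus (~0.5 moi). After 44 h further culture, luciferase substrate was added, plates held 15 min at room temperature, and luminescence read for 15 sec.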
Lassa entry inh = inhibitors of Lassa virus binding or cell entry. Lassa virus pseudotype entry inhibition, cell reporter. Potency, µM (top dose mostly 37.9 µM), for the others: at the top dose activity change, negative = inhibition, most hits filed as inhibitors. 300,000 compounds, 1.2% hits; calls by dose curve; tested in HEK293 cells; also: potency is read from the fitted curve at half-maximal effect; nearly all actives have a fitted effect of over 50% in size
Vaccinia mCherry = vaccinia inhibition (mCherry reporter). Vaccinia virus mCherry reporter infection, fluorescence. Potency, µM (doses to about 36.5 µM), for the others: at the top dose activity change, negative = inhibition, most hits filed as inhibitors. 310,000 compounds, 0.63% hits; calls by dose curve; tested in A549 cells; also: potency is read from the fitted curve at half-maximal effect; nearly all actives have a fitted effect of over 35% in size
MARV entry inh = blocks Marburg virus binding to or entry into cells; Marburg virus pseudotyped entry inhibition, cell reporter; Potency, µM (highest dose often 37.8 µM), for the others: at the highest dose activity change, negative = inhibition, usual class: inhibitors; 300,000 compounds, 1.8% hits; calls by dose curve; tested in HEK293 cells; also: potency is read from the fitted curve at half-maximal effect
HCMV antiviral = blocks human cytomegalovirus replication | HFF cells, HCMV-luciferase reporter, 72 h; hits give low values | activity change, negative = inhibition, % at 57.5 µM | 410,000 compounds, 4.5% hits | AID 1259415; in the data active = activity change below about -60%; inconclusive = no clear call, values can overlap the other calls; inactive = above about -39%
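Screen run at 2 compound doses on HFFs infected with reporter HCMV, MOI 1 PFU/cell. Luciferase activity from cell lysates at 72 h post infection gave inhibition relative to buffer-only and Salinomycin wells.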
An asterisk follows results filed as active; i = inactive; ? = inconclusive; / = no result given; ! = a repeat was not active; [ ] = dose if it differs, or a comment. % is scaled to controls: 0 for no effect and ±100 for the full control effect.

SMILES | Vaccinia Venus | HCV inh | Lassa entry inh | Vaccinia mCherry | MARV entry inh | HCMV antiviral
CC1(C)CC(=O)C=C(NC2=CC3OC(c4ccccc4)OCC3OC2=O)C1 (stereo not given) | ? | ? | ? | ? | 14µM* | -8
O=C1NC(=O)C(C2CCCCCC2)C(=O)N1 | -13% | 8% | 22%[46.1 µM] | i | 15%[46.1 µM] | -66*
CCN1CCN(CC(=O)Nc2ccc(Cl)c(S(=O)(=O)N(C)C)c2)CC1 | / | 1% | / | / | / | -24
COc1cccc(CNC(=O)c2c(OC)cc(=O)n3c2CCN(C(=O)c2ccoc2C)CC3)c1 | -4% | / | / | -11% | / | /
Cc1ccc(N(CC(=O)Nc2cc(Cl)ccc2Oc2ccccc2)S(C)(=O)=O)c(C)c1 | ? | 11µM* | ? | / | ? | -10
COc1ccc(NC(=O)c2cc(C3CC3)nc3c2cnn3C(C)C)cc1OC | / | 10µM* | / | / | / | ?
O=C(Nc1cccc(-c2csc(Nc3ccccc3)n2)c1)c1ccccc1 | ? | ? | / | 5µM* | / | -16
Cc1nnc(N2CCC(C(=O)NCCc3ccccc3Cl)CC2)c2nn(-c3ccccc3)c(C)c12 | ? | / | -13%[46.1 µM] | 28µM* | / | -91*
CCc1nc2sc3c(N4CCCCC4)ncnc3c2c2c1CCCC2 | -3% | / | 16%[46.1 µM] | i | 12%[46.1 µM] | 9
CCS(=O)(=O)c1ncc(Cl)c(C(=O)Nc2ccc(C)cc2)n1 | ? | ? | ? | ? | 7.9µM* | -100*
Cn1c(C(=O)N2CCCC(C(=O)N3CCN(c4ccccc4)CC3)C2)cc2sccc21 (stereo not given) | -2% | / | / | -13% | ? | -28
CC1CCC(C(C)C)C(OC(=O)Cn2c(-c3ccc(Br)cc3)[n+](C)c3ccccc32)C1 (stereo not given) | 13µM* | ? | ? | 11µM* | ? | -99*
CC1=C(c2ccc(F)cc2)S(=O)(=O)NC1=NCc1ccccc1Cl | -10% | / | 7%[46.1 µM] | -17% | / | 0
Cc1ccc(C)c(N2CCN(C(=O)C3CCCN(S(=O)(=O)c4c(C)noc4C)C3)CC2)c1 (stereo not given) | -20% | 11µM* | / | 12% | -6% | -18
CC12C=C(/C=C/CCc3ccco3)C(C)(C1)C(CCc1ccco1)CC2=O (stereo not given) | / | / | / | / | -6%[14.2 µM] | /
C=CCn1c2ccccc2c(=O)c2cc(C#CC3(O)CCCCC3)ccc21 | ? | 10µM* | / | -17% | / | 20
OC(CN1CCCC1)c1ccccc1 (stereo not given) | -8% | / | / | -18% | / | /
CC(=O)Nc1ccc(NC(=O)CSc2nc3ccccc3nc2N2CCCCC2)cc1 | -19% | -4% | 4% | -13% | 21%[46.1 µM] | -13
CCOc1ccccc1/C=N/NC(=O)c1c(C)nc2ccc(Br)cn12 | / | -22% | / | / | / | 7
COc1ccccc1C(=O)Nc1nnc2n1CCS2 | 10% | / | 10%[46.1 µM] | 2% | / | 52
CC(=NCCc1c(C)[nH]c2ccc(C)cc12)C1=C(O)CC(c2ccccc2)CC1=O (stereo not given) | ? | ? | ? | ? | ? | -17
Fc1ccc(CNc2nc(-c3cccnc3)nc3ccccc23)cc1 | -5% | 11µM* | -1%[46.1 µM] | -9% | ? | 18
COc1ccc(OC)c(NC(=O)c2sc3nc(Cc4ccccc4)cc(C(F)(F)F)c3c2N)c1 | / | ? | -1% | / | 0% | 24
COc1cc(-c2noc(C)c2C#CCCN2C(=O)c3ccccc3C2=O)cc(OC)c1OC | -7% | / | / | -15% | / | /
CC(=O)N1CCc2cc(S(=O)(=O)NC(Cc3ccccc3)C(=O)Nc3cc(C)ccc3C)ccc21 (stereo not given) | 1% | / | -8%[46.1 µM] | 10% | -13%[46.1 µM] | 4
SMILES | Vaccinia Venus | HCV inh | Lassa entry inh | Vaccinia mCherry | MARV entry inh | HCMV antiviral
CCOC(=O)c1ccc2c(c1)nc(C1CCN(S(=O)(=O)c3cccs3)CC1)n2CC | -25% | 6.3µM* | ? | ? | ? | ?
CN(Cc1ccccc1)C(=O)c1cccc(NC(=O)Cc2cccc(NC(=O)C3CCN(C(=O)C4CC4)CC3)c2)c1 | -4% | ? | / | -15% | / | 4
CCc1ccccc1N1C(=O)/C(=C/c2ccc(N3CCN(C)CC3)o2)C(=O)NC1=S | 69% | 11% | 1% | 2% | 14% | ?
Cc1ccc(C(=O)n2c(N)nc3ccccc32)cc1 | ? | 3% | ? | -4% | 7.9µM* | ?
Cc1cc(C)c(O)c(CN(C)Cc2cc(Cl)cc(Cl)c2O)c1 | ? | ? | ? | 2.8µM* | 3.2µM* | 12
CCc1cc(C(=O)Nc2c(C)nn(Cc3ccccc3Cl)c2C)no1 | -7% | / | ? | -13% | ? | -14
C=CCNCCCCOc1cccc(Br)c1 | -16% | -20% | -2% | -29% | 13µM* | 31
O=C(N/N=C/c1cc(Cl)ccc1O)c1cccnc1 | ? | 5µM* | ? | ? | ? | ?
CC1CC(C)CN(C(=O)CSC2=Nc3ccccc3C3=NC(Cc4c[nH]c5ccccc45)C(=O)N23)C1 (stereo not given) | / | -25% | 2.6µM* | / | ? | /
Cc1ccc(/C=N/NC(=O)C2COc3ccccc3O2)s1 (stereo not given) | ? | 2% | ? | ? | ? | -76*
COc1ccc(OC)c(CN2CCCC(c3nc(-c4ccncc4)ncc3-c3ccccc3C)C2)c1 (stereo not given) | -7% | / | / | -4% | / | /
Cc1cc(Cl)c(OCCCN(C)C)c(Br)c1 | -14% | -23% | -19% | i | ? | 32
O=c1oc2ccccc2cc1-c1csc(Cc2nc(-c3ccc(Cl)cc3)cs2)n1 | -9% | ? | ? | -16% | ? | -96*
CCOC(=O)c1sc2ncc([N+](=O)[O-])cc2c1N | / | -13% | / | / | -7% | -5
CCOC(=O)N1CCN(Cc2nc3cc([N+](=O)[O-])ccc3n2CC)CC1 | / | 2% | / | / | / | 12
Clc1ccc(OCc2nnc(SCCN3CCCCC3)n2Cc2ccco2)cc1 | / | ? | -21% | / | 26µM*! | 0
O=c1oc2ccccc2cc1-c1csc(Nc2nc3c(F)cccc3s2)n1 | -3% | 13µM* | ? | -19% | ? | -28
Cc1oc2c(c1C(=O)NCc1cccnc1)C(=O)c1ccccc1C2=O | 0.56µM* | 1.6µM* | / | ? | / | /
O=C(CC1C(=O)N(Cc2ccccc2)C(=S)N1CCN1CCOCC1)Nc1ccc(F)cc1 (stereo not given) | -6% | 3% | 1% | -18% | 6%[46.1 µM] | -69*
CCCCCCCCCCOC(=O)Cn1c(COc2ccc(Cl)cc2)[n+](C)c2ccccc21 | 10µM* | ? | / | ? | / | -40
COc1ccc(NC(=O)CN2CCN(Cc3ccc(F)cc3)S2(=O)=O)cc1Cl | -13% | / | -12%[46.1 µM] | -18% | / | -13
